Experimental data from the supplement of paper PMC10849652.
About 7,900 targets were measured; listed, in parts, are those with a hit and a random draw of the rest. About 0.6% of all pairs of compound and target were hits. Unmarked numbers belong to inactive results.

What was measured:
Assay in all cases: log2 fold change, soluble protein after heating vs DMSO (PISA); higher = thermal stabilisation; K562 cells, 10 uM, 30 min; active = over 0.2 and 3.5 SD of the protein, either way, in both replicates (recomputed)
[1] = compound: CS(=O)(=O)c1ccc(-c2cnc(N)c(C(=O)Nc3ccccc3)n2)cc1
In short: (§1)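 K562 cells (2×10^6 cells/mL) were treated with 10 μM compound for 30 min, and aliquots were heated for 3 min over 48°C-58°C. Pooled aliquots were extracted in PBS with 0.5% NP-40 at 4°C, and the supernatant after 21,000xg for 90 min was measured by TMTpro 16plex LC-MS/MS with channel sums equalised. Reported thermal stability, relative to control samples and from duplicates, is a log2 fold change.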

crizotinib = compound: C[C@@H](Oc1cc(-c2cnn(C3CCNCC3)c2)cnc1N)c1c(Cl)ccc(F)c1Cl [crizotinib]
In short: as §1

[2] = compound: C[C@@H]1COCCN1C2=NC(=NC(=C2)C3(CC3)S(=O)(=O)C)C4=C5C=CNC5=CC=C4
In short: as §1

[3] = compound: C[C@H](C1=CC=C(C=C1)C(=O)NC2=C3C=CNC3=NC=C2)N
In short: as §1

duvelisib = compound: C[C@H](Nc1ncnc2nc[nH]c12)c1cc2cccc(Cl)c2c(=O)n1-c1ccccc1 [duvelisib]
In short: as §1

gandotinib = compound: Cc1cc(Nc2cc(CN3CCOCC3)c3nc(C)c(Cc4ccc(Cl)cc4F)n3n2)n[nH]1 [gandotinib]
In short: as §1

tozasertib = compound: Cc1cc(Nc2cc(N3CCN(C)CC3)nc(Sc3ccc(NC(=O)C4CC4)cc3)n2)n[nH]1 [tozasertib]
In short: as §1

[4] = compound: Cc1cc(SCc2sc(-c3ccc(C(F)(F)F)cc3)nc2C)ccc1OCC(=O)O
In short: as §1

doramapimod = compound: Cc1ccc(-n2nc(C(C)(C)C)cc2NC(=O)Nc2ccc(OCCN3CCOCC3)c3ccccc23)cc1 [doramapimod]
In short: as §1

ispinesib = compound: Cc1ccc(C(=O)N(CCCN)[C@@H](c2nc3cc(Cl)ccc3c(=O)n2Cc2ccccc2)C(C)C)cc1 [ispinesib]
In short: as §1

bafetinib = compound: Cc1ccc(NC(=O)c2ccc(CN3CC[C@H](N(C)C)C3)c(C(F)(F)F)c2)cc1Nc1nccc(-c2cncnc2)n1 [bafetinib]
In short: as §1

[5] = compound: Cc1cccc(CC(=O)N2CCc3c2ccc(-c2cn(C)c4ncnc(N)c24)c3F)n1
In short: as §1

nilotinib = compound: Cc1cn(-c2cc(NC(=O)c3ccc(C)c(Nc4nccc(-c5cccnc5)n4)c3)cc(C(F)(F)F)c2)cn1 [nilotinib]
In short: as §1

[6] = compound: Cc1nc(Nc2n[nH]c3c2CN(C(=O)N[C@H](CN(C)C)c2ccccc2)C3(C)C)c2sccc2n1
In short: as §1

dasatinib = compound: Cc1nc(Nc2ncc(C(=O)Nc3c(C)cccc3Cl)s2)cc(N2CCN(CCO)CC2)n1 [dasatinib]
In short: as §1

[7] = compound: Cc1ncc(-c2ccnc(Nc3ccc(S(C)(=O)=O)cc3)n2)n1C(C)C
In short: as §1

[8] = compound: Cn1cc(-c2ccc3c(c2)CCN3C(=O)Cc2cccc(C(F)(F)F)c2)c2c(N)ncnc21
In short: as §1

[9] = compound: Cn1cc(-c2ccc3nnc(C(F)(F)c4ccc5ncccc5c4)n3n2)cn1
In short: as §1

tipifarnib = compound: Cn1cncc1[C@@](N)(c1ccc(Cl)cc1)c1ccc2c(c1)c(-c1cccc(Cl)c1)cc(=O)n2C [tipifarnib]
In short: as §1

mubritinib = compound: FC(F)(F)c1ccc(/C=C/c2nc(COc3ccc(CCCCn4ccnn4)cc3)co2)cc1 [mubritinib]
In short: as §1

Sequence of UniProt O43427 (O43427 whole entry, looked up): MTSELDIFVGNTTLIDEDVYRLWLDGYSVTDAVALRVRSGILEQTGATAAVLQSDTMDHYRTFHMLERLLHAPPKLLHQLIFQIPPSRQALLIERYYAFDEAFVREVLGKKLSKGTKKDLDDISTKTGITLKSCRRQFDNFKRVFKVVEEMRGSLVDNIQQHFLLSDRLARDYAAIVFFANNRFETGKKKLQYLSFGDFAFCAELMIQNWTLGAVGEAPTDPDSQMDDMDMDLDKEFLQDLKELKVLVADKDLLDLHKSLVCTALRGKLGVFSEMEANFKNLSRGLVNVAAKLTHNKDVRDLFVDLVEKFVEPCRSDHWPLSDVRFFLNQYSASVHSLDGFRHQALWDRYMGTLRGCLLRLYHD
Sequence of UniProt P05362 (P05362 whole entry, looked up): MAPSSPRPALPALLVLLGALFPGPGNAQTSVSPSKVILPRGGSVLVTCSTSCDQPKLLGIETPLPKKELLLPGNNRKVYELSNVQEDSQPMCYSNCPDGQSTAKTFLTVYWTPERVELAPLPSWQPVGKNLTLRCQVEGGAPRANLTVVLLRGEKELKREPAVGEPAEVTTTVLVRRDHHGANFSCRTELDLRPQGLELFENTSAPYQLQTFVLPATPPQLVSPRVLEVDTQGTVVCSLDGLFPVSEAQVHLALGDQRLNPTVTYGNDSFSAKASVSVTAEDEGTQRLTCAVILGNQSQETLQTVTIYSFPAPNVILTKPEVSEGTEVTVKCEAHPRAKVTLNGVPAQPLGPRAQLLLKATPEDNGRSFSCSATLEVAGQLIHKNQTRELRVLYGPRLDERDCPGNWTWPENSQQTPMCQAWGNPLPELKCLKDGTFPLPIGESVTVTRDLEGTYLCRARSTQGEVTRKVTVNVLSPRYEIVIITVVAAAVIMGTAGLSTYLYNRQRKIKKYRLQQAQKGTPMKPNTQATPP
Sequence of UniProt Q9Y3D6 (Q9Y3D6 whole entry, looked up): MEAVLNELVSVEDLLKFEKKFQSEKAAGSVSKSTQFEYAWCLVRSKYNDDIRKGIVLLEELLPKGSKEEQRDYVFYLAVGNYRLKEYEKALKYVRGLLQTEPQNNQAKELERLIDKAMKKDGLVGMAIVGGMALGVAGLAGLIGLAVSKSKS
Sequence of UniProt P09105 (P09105 whole entry, looked up): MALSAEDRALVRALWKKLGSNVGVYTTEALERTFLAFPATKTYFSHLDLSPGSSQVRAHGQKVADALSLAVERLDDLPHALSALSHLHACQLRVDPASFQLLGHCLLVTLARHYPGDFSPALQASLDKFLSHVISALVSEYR
Sequence of UniProt Q9UQC2 (Q9UQC2 whole entry, looked up): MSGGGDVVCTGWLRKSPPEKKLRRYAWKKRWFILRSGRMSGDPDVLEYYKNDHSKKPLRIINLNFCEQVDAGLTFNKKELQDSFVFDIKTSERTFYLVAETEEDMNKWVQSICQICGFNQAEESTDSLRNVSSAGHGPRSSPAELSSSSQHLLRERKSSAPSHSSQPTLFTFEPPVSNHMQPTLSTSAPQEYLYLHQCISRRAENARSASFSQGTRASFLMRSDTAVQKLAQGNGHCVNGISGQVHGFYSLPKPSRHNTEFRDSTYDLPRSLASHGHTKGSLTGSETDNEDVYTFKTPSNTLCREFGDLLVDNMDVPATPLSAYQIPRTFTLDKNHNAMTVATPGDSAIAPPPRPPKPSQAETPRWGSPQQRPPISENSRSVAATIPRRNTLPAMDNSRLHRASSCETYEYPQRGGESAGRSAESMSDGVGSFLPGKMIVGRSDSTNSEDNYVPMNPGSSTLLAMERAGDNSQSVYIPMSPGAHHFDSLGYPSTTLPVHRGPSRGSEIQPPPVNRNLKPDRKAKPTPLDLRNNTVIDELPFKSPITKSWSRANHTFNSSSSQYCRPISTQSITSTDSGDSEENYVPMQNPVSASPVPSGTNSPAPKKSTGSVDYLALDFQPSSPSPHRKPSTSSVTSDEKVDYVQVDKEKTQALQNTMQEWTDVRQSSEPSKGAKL
Sequence of UniProt O43524 (O43524 whole entry, looked up): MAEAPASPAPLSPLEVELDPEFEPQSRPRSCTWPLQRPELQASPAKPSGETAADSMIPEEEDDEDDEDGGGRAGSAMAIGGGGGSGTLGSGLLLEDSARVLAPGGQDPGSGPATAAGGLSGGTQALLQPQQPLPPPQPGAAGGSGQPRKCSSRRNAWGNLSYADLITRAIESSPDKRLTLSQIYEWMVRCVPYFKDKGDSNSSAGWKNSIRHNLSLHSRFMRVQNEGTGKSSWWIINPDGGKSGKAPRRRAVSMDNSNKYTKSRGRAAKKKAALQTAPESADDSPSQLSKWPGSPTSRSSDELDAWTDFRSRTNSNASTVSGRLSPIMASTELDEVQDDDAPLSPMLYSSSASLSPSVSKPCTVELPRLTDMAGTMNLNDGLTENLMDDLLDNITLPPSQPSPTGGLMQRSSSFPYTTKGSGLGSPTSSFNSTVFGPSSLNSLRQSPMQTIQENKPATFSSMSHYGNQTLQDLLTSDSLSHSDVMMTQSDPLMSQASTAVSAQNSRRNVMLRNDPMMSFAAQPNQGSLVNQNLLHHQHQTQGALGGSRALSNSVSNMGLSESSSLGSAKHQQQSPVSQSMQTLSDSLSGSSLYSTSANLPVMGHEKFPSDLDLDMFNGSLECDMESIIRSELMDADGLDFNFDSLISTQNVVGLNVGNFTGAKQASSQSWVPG
Sequence of UniProt O14893 (O14893 whole entry, looked up): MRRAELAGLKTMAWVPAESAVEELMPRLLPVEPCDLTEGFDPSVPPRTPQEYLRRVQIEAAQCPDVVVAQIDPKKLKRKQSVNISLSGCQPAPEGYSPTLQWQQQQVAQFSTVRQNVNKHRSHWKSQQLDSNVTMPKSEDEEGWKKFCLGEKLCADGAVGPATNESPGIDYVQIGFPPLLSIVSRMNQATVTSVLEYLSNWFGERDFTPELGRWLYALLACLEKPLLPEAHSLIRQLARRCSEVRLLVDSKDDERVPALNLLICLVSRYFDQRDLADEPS
Sequence of UniProt Q9Y5Q8 (Q9Y5Q8 whole entry, looked up): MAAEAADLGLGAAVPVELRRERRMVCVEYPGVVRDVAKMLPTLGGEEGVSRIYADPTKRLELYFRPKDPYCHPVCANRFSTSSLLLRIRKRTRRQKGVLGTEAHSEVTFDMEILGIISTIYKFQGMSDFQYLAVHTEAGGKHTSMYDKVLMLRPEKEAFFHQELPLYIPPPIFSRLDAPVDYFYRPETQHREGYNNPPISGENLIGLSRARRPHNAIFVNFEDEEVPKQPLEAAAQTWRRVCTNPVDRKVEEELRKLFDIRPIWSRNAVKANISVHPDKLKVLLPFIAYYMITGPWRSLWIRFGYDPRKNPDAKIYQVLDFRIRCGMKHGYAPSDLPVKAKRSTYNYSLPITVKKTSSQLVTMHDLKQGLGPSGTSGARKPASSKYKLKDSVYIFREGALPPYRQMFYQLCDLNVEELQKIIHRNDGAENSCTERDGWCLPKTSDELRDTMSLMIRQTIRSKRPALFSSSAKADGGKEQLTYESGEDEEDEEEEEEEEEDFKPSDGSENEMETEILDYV
Sequence of UniProt Q9UK99 (Q9UK99 whole entry, looked up): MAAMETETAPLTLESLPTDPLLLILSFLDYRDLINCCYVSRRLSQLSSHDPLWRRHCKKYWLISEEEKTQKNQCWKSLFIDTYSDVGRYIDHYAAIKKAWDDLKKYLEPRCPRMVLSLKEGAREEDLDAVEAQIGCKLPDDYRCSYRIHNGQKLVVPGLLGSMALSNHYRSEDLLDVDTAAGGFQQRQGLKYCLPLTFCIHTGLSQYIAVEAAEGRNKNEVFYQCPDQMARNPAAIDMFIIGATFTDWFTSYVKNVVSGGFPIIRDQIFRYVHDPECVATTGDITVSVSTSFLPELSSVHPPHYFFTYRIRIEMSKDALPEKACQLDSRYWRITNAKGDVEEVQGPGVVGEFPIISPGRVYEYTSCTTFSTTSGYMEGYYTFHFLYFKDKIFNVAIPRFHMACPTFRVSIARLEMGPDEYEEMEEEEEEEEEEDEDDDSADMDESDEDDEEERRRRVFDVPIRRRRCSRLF
Sequence of UniProt Q9NZC3 (Q9NZC3 whole entry, looked up): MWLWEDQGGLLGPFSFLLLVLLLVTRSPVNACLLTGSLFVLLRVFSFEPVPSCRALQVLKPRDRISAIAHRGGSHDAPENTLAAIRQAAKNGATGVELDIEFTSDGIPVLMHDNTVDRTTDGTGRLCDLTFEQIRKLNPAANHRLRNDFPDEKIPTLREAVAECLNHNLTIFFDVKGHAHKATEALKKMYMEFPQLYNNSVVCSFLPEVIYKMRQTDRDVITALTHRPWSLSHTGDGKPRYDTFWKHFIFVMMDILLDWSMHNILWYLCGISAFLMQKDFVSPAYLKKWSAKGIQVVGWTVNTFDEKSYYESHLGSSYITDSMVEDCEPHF
Sequence of UniProt P39748 (P39748 whole entry, looked up): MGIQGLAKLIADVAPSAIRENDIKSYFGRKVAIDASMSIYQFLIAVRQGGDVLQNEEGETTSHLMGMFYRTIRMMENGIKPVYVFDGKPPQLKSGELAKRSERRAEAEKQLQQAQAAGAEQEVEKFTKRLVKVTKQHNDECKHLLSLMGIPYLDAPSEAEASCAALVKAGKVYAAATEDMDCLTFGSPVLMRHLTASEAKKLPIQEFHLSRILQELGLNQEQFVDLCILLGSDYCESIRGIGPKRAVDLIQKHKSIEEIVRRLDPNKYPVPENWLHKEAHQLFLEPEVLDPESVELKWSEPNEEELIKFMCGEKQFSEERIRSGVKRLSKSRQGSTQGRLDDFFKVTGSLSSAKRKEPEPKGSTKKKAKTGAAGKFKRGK

Row | Target | log2 fold change [1] | log2 fold change (crizotinib) | log2 fold change [2] | log2 fold change [3] | log2 fold change (duvelisib) | log2 fold change (gandotinib) | log2 fold change (tozasertib) | log2 fold change [4] | log2 fold change (doramapimod) | log2 fold change (ispinesib) | log2 fold change (bafetinib) | log2 fold change [5] | log2 fold change (nilotinib) | log2 fold change [6] | log2 fold change (dasatinib) | log2 fold change [7] | log2 fold change [8] | log2 fold change [9] | log2 fold change (tipifarnib) | log2 fold change (mubritinib)
1 | GALNT1 (UniProt Q10472) | 0.014 | -0.012 | 0.019 | -0.013 | 0.046 | 0.012 | -0.043 | 0.004 | 0.026 | 0.048 | -0.053 | -0.065 | -0.059 | 0.014 | 0.014 | 0.142 | 0.1 | -0.093 | 0.019 | 0.029
2 | HDAC2 (UniProt Q92769) | -0.01 | 0.08 | -0.02 | -0.046 | 0.022 | 0.003 | -0.002 | -0.029 | 0.011 | 0.072 | 0.137 | -0.046 | -0.01 | 0.009 | 0.007 | -0.002 | -0.01 | -0.001 | 0.027 | 0.015
3 | ICAM1 (UniProt P05362) | 0.052 | 0.142 | 0.026 | -0.069 | 0.024 | -0.134 | -0.062 | -0.054 | -0.012 | 0.121 | 0.031 | -0.024 | 0.055 | 0.051 | -0.01 | -0.019 | 0.048 | -0.006 | 0.019 | 0.046
4 | FHOD1 (UniProt Q9Y613) | 0.033 | -0.107 | -0.174 | 0.58 (active) | -0.121 | 0.105 | – | 0.085 | 0.235 | -0.193 | -0.187 | -0.005 | -0.089 | -0.109 | 0.044 | -0.043 | -0.238 | -0.089 | 0.041 | -0.218
5 | FIBP (UniProt O43427) | 0.022 | -0.043 | 0.257 | 0.118 | 0.041 | -0.094 | -0.144 | 0.02 | -0.048 | -0.052 | -0.096 | -0.093 | – | – | -0.201 | – | 0.118 | -0.06 | -0.029 | 0.134
6 | HBQ1 (UniProt P09105) | -0.017 | 0.037 | 0.065 | -0.148 | 0.129 | -0.002 | 0.015 | -0.023 | -0.003 | 0.092 | 0.028 | 0.046 | 0.054 | -0.004 | 0.102 | -0.043 | 0.12 | 0.117 | -0.125 | 0.039
7 | FLNA (UniProt P21333) | 0.014 | -0.078 | -0.01 | 0.04 | -0.014 | -0.045 | 0.108 | 0.127 | -0.013 | -0.025 | 0.011 | 0.059 | -0.056 | -0.025 | -0.158 | 0.059 | -0.053 | 0.007 | -0.176 | 0.112
8 | FIS1 (UniProt Q9Y3D6) | -0.017 | 0.045 | 0.037 | -0.286 (active) | -0.143 | 0.032 | 0.079 | 0.071 | 0.02 | -0.007 | -0.087 | -0.034 | 0.041 | -0.002 | -0.044 | 0.007 | 0.111 | 0.07 | -0.024 | 0.053
9 | FOXO3 (UniProt O43524) | -0.028 | -0.423 (active) | -0.444 | 0.013 | -0.354 | -0.061 | -0.095 | 0.16 | 0.005 | -0.095 | – | 0.002 | – | – | -0.14 | – | 0 | -0.013 | -0.139 | -0.057
10 | FEN1 (UniProt P39748) | 0.018 | -0.488 (active) | 0.367 | -0.018 | 0.07 | -0.162 | -0.024 | 0.177 | -0.065 | -0.126 | 0.02 | 0.23 | -0.149 | 0.053 | – | -0.05 | 0.16 | 0.164 | -0.274 | 0.314
11 | GEMIN2 (UniProt O14893) | 0.032 | -0.043 | 0.001 | 0.061 | -0.129 | 0.02 | – | -0.013 | 0.029 | -0.149 | -0.154 | -0.124 | -0.045 | 0 | 0.049 | -0.027 | -0.039 | -0.095 | 0.08 | -0.048
12 | GTF3C5 isoform 3 (UniProt Q9Y5Q8) | 0.01 | 0.17 | 0.016 | 0.158 | -0.106 | 0.043 | 0.063 | 0.034 | 0.095 | -0.248 | 0.028 | -0.013 | -0.04 | -0.167 | -0.269 | -0.137 | 0.027 | -0.063 | 0.01 | 0.065
13 | FBXO3 (UniProt Q9UK99) | 0.055 | 0.005 | -0.095 | 0.008 | -0.025 | -0.112 | -0.046 | -0.025 | -0.003 | 0.082 | -0.052 | 0.06 | -0.031 | -0.024 | -0.054 | -0.006 | 0.041 | -0.035 | -0.007 | 0.055
14 | HSPA8 (UniProt E9PK54) | -0.05 | -0.023 | -0.272 | 0.334 | -0.05 | 0.01 | 0.033 | 0.088 | 0.143 | 0.012 | 0.096 | -0.069 | -0.105 | -0.011 | 0.011 | 0.072 | -0.409 (active) | 0.062 | 0.227 | 0.024
15 | GDE1 (UniProt Q9NZC3) | 0.033 | 0.063 | 0.077 | -0.087 | -0.014 | – | 0.077 | -0.067 | 0.074 | 0.051 | 0.081 | – | 0.03 | 0.054 | 0.028 | -0.032 | 0.106 | -0.029 | -0.001 | 0.01
16 | GAK (UniProt O14976) | 0.49 | 0.115 | -0.081 | 1.26 | -0.245 | 0.02 | 0.223 | -0.121 | 0.206 | -0.157 | – | -0.072 | 0.257 | 0.792 | 1.31 | 0.232 | -0.07 | -0.031 | -0.238 | 0.005
17 | GAB2 (UniProt Q9UQC2) | -0.084 | -0.899 (active) | -0.361 | 0.033 | -0.836 (active) | -0.071 | -0.34 | 0.181 | 0.118 | -0.511 | – | 0 | – | – | -0.599 | – | 0.002 | 0 | 0.175 | 0.075
